In PubChem BioAssay (EPA / NIEHS) one finds outcome data, which are given here for 39 compounds.

Results filed as inconclusive are left out. Calls of active or inactive are those of the source. Rule for the calls: active = hit-call score of the fitted dose curve at least 0.9, where 1 is the maximum; inconclusive = response in the unintended direction; inactive = score below 0.9.

The first test has as its target Cellular tumor antigen p53 (Homo sapiens) (UniProt P04637). The test is described as follows: TOX21_p53_BLA_p2_ratio: Tox21 HCT-116 p53 Agonism Beta-lactamase Assay, Ratio, Phase 2 (AID 2283592). Summed up:
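Readout: blue/green (460/530 nm) FRET emission ratio after 2 h CCF4-AM loading at room temperature, excitation 405 nm. HCT116 p53 bla cells, 16 h compound exposure at 37C, 5% CO2; agonist direction fitted against DMSO baseline.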
For the compound `CC(C)S`, the result was inactive.
For the compound `CCc1cccc(C)c1`, the outcome was inactive.
Turning to `C=C(C)C(=O)OCCCCCCOC(=O)C(=C)C`, the outcome was inactive.
Turning to `CCCCCCCCCCCCCCCCBr`, the result was inactive.
Same read-out and setting: with `CCCCCCCCCCCCCCBr` the entry was “inactive”; with `O=C1OC(=O)C2CC=CCC12` (centres undefined), “inactive”; with `C[Se]CC[C@H](N)C(=O)O`, “inactive”.
Same read-out and setting: as for `O=C(O)c1ccc(O)cc1O`, the entry is “inactive”; as for `CN1C(=O)c2ccc([N+](=O)[O-])cc2C1=O`, “inactive”.
Same read-out and setting: as for `CC(=O)OCC(=O)Nc1cc(C#N)cc(NC(=O)COC(C)=O)c1Cl`, the entry is “inactive”.
Regarding `CO[C@]1(NC(=O)CSC(F)F)C(=O)N2C(C(=O)O)=C(CSc3nnnn3CCO)CO[C@H]21`, the outcome was inactive.
On the same count and under the same terms, with `COc1ccc2cc([C@H](C)CO)ccc2c1` the entry was “inactive”; with `NC(=O)c1cn(Cc2c(F)cccc2F)nn1`, “inactive”; with `CC(=O)OCC[N+](C)(C)C`, “inactive”.
The same measure, in the same setting: as for `C1COCCO1`, the entry is “inactive”; as for `NC(Cc1ccccc1)C(=O)O` (centres undefined), “inactive”; as for `CC(C)=CCC[C@@](C)(O)[C@H]1CC=C(C)CC1`, “inactive”.
The same measure, in the same setting: as for `CC1=C(C(=O)O)N2C(=O)[C@@H](NC(=O)[C@H](N)c3ccccc3)[C@H]2SC1`, the entry is “inactive”; as for `C=CCCCC`, “inactive”.
On to `O=C(C(=O)c1ccc(Br)cc1)c1ccc(Br)cc1`, for which the result was inactive.
`CO[C@H]1/C=C/O[C@@]2(C)Oc3c(C)c(O)c4c(O)c(c5c(nc6cc(C)ccn65)c4c3C2=O)NC(=O)/C(C)=C\C=C\[C@H](C)[C@H](O)[C@@H](C)[C@@H](O)[C@@H](C)[C@H](OC(C)=O)[C@@H]1C`: the result was inactive.
In the case of `C=C(C)C(=O)NCCC[N+](C)(C)C`, the result was inactive.
On the same count and under the same terms, as for `CC(C)(C)NCC(O)COc1cccc2c1C[C@H](O)[C@H](O)C2` (some centres undefined), the entry is “inactive”.
On the same count and under the same terms, with `CC/C=C(\C(=O)N[C@@H]1C(=O)N2C(C(=O)OCOC(=O)C(C)(C)C)=C(COC(N)=O)CS[C@H]12)c1csc(N)n1` the entry was “inactive”; with `COC(=O)CS`, “inactive”.
As to `CC(C)=CC(C)(C)C`, the outcome was inactive.
Same read-out and setting: as for `O=C(O)CCNC(=O)c1ccc(N=Nc2ccc(O)c(C(=O)O)c2)cc1`, the entry is “inactive”; as for `CC(C)(C)NCCO`, “inactive”.
Same read-out and setting: with `CC1CCCC(=O)C1=O` (centres undefined) the entry was “inactive”.
For `CCCCCCCC/C=C\CCCCCCCC(N)=O`, the result was inactive.
Still for that read-out and setting: with `CN(CC(=O)N1CCOCC1)Cc1c(Cl)cccc1NC(=O)c1ccccc1` the entry was “inactive”; with `CC(CO)CO`, “inactive”.
On the same count and under the same terms, as for `CCCCCCCCCCCCCCCCOP(=O)([O-])OCC[N+](C)(C)C`, the entry is “inactive”.
With `O=C1NCCN1CCO`, the outcome was inactive.
The same measure, in the same setting: with `O=C(NCCc1c[nH]c2ccccc12)c1cccnc1` the entry was “inactive”; with `CC1(C)O[C@@H]2C[C@H]3[C@@H]4CCC5=CC(=O)C=C[C@]5(C)[C@H]4[C@@H](O)C[C@]3(C)[C@]2(C(=O)CO)O1`, “inactive”.
The same measure, in the same setting: as for `CCCN(CC)C(CC)C(=O)Nc1c(C)cccc1C` (centres undefined), the entry is “inactive”; as for `O=C(O)CCS`, “inactive”; as for `CCCCOC(=O)CCS`, “inactive”.

Tested on in the next test: not listed separately
The test is described as follows: TOX21_p53_BLA_p4_viability: Viability Assessment in the Tox21 HCT-116 p53 Agonism Beta-lactamase Assay, Phase 4 (AID 2283597).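 Note: hits lower the luminescence signal meaning cytotoxicity.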 Summed up:
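ATP content by CellTiter-Glo luminescence, 30 min RT, read after the beta-lactamase ratio step. Cells: HCT116, 4000/well, compound added after 5 h, exposure 16 h at 37C. Signal loss = reduced viability.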
With `CCc1cccc(C)c1`, the compound was called inactive.
Same read-out and setting: with `CCCCCCCCCCCCCCBr` the entry was “inactive”.
Same read-out and setting: as for `O=C(O)c1ccc(O)cc1O`, the entry is “inactive”; as for `CC(=O)OCC(=O)Nc1cc(C#N)cc(NC(=O)COC(C)=O)c1Cl`, “inactive”.
Still for that read-out and setting: with `NC(=O)c1cn(Cc2c(F)cccc2F)nn1` the entry was “inactive”; with `CC(=O)OCC[N+](C)(C)C`, “inactive”; with `NC(Cc1ccccc1)C(=O)O` (centres undefined), “inactive”.
`C=CCCCC`: the call was inactive.
The same measure, in the same setting: as for `CO[C@H]1/C=C/O[C@@]2(C)Oc3c(C)c(O)c4c(O)c(c5c(nc6cc(C)ccn65)c4c3C2=O)NC(=O)/C(C)=C\C=C\[C@H](C)[C@H](O)[C@@H](C)[C@@H](O)[C@@H](C)[C@H](OC(C)=O)[C@@H]1C`, the entry is “inactive”; as for `CC/C=C(\C(=O)N[C@@H]1C(=O)N2C(C(=O)OCOC(=O)C(C)(C)C)=C(COC(N)=O)CS[C@H]12)c1csc(N)n1`, “inactive”; as for `COC(=O)CS`, “inactive”.
Same read-out and setting: as for `CC(C)=CC(C)(C)C`, the entry is “inactive”.
Same read-out and setting: with `O=C(O)CCNC(=O)c1ccc(N=Nc2ccc(O)c(C(=O)O)c2)cc1` the entry was “inactive”.
Turning to `CC(C)(C)NCCO`, the compound was called inactive.
Still for that read-out and setting: with `CC1CCCC(=O)C1=O` (centres undefined) the entry was “inactive”; with `CCCCCCCC/C=C\CCCCCCCC(N)=O`, “inactive”.
As for `CN(CC(=O)N1CCOCC1)Cc1c(Cl)cccc1NC(=O)c1ccccc1`, the call was inactive.
`CC(CO)CO`: the compound was called inactive.
Same read-out and setting: as for `O=C(O)CCS`, the entry is “inactive”.

Another test deals with Cellular tumor antigen p53 (Homo sapiens) (UniProt P04637). Put plainly: TOX21_p53_BLA_p5_ratio: Tox21 HCT-116 p53 Agonism Beta-lactamase Assay, Ratio, Phase 5 (AID 2283599). The method in brief: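 Beta-lactamase reporter ratio (blue 460 nm over green 530 nm, 405 nm excitation) after 2 h CCF4-AM loading, in HCT-116 cells exposed 16 h at 37 C to compounds pinned at 217-fold dilution. Increases relative to DMSO baseline scored.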
Chain of Cellular tumor antigen p53 (Homo sapiens) (P04637 whole entry, looked up): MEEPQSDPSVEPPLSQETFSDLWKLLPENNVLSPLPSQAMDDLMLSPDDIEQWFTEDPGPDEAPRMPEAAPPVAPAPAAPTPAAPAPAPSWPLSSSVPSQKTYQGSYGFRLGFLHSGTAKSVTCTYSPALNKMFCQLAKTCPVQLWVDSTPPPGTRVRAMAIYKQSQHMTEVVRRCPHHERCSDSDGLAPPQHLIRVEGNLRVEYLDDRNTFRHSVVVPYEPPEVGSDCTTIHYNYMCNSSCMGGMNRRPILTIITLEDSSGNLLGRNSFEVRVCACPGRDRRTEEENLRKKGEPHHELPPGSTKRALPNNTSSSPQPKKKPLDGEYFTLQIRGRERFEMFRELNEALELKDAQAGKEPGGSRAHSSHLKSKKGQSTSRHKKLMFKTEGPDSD
For the compound `CC(C)S`, the result was inactive.
Same read-out and setting: as for `CCc1cccc(C)c1`, the entry is “inactive”; as for `C=C(C)C(=O)OCCCCCCOC(=O)C(=C)C`, “inactive”.
Take `CCCCCCCCCCCCCCCCBr`: the result was inactive.
On the same count and under the same terms, as for `O=C1OC(=O)C2CC=CCC12` (centres undefined), the entry is “inactive”.
Still for that read-out and setting: with `C[Se]CC[C@H](N)C(=O)O` the entry was “inactive”; with `O=C(O)c1ccc(O)cc1O`, “inactive”.
`CN1C(=O)c2ccc([N+](=O)[O-])cc2C1=O`: the outcome was inactive.
On the same count and under the same terms, as for `CO[C@]1(NC(=O)CSC(F)F)C(=O)N2C(C(=O)O)=C(CSc3nnnn3CCO)CO[C@H]21`, the entry is “inactive”; as for `COc1ccc2cc([C@H](C)CO)ccc2c1`, “inactive”.
Same read-out and setting: as for `C1COCCO1`, the entry is “inactive”.
For `CC(C)=CCC[C@@](C)(O)[C@H]1CC=C(C)CC1`, the result was inactive.
On the same count and under the same terms, with `CC1=C(C(=O)O)N2C(=O)[C@@H](NC(=O)[C@H](N)c3ccccc3)[C@H]2SC1` the entry was “inactive”; with `O=C(C(=O)c1ccc(Br)cc1)c1ccc(Br)cc1`, “inactive”.
As for `C=C(C)C(=O)NCCC[N+](C)(C)C`, the result was inactive.
On to `CC(C)(C)NCC(O)COc1cccc2c1C[C@H](O)[C@H](O)C2` (some centres undefined), for which the outcome was inactive.
Still for that read-out and setting: with `COC(=O)CS` the entry was “inactive”; with `CC(C)=CC(C)(C)C`, “inactive”; with `O=C(O)CCNC(=O)c1ccc(N=Nc2ccc(O)c(C(=O)O)c2)cc1`, “inactive”.
Still for that read-out and setting: as for `CCCCCCCC/C=C\CCCCCCCC(N)=O`, the entry is “inactive”.
On the same count and under the same terms, as for `CCCCCCCCCCCCCCCCOP(=O)([O-])OCC[N+](C)(C)C`, the entry is “inactive”.
For the compound `O=C1NCCN1CCO`, the result was inactive.
The same measure, in the same setting: as for `O=C(NCCc1c[nH]c2ccccc12)c1cccnc1`, the entry is “inactive”.
Same read-out and setting: as for `CC1(C)O[C@@H]2C[C@H]3[C@@H]4CCC5=CC(=O)C=C[C@]5(C)[C@H]4[C@@H](O)C[C@]3(C)[C@]2(C(=O)CO)O1`, the entry is “inactive”; as for `CCCN(CC)C(CC)C(=O)Nc1c(C)cccc1C` (centres undefined), “inactive”; as for `CCCCOC(=O)CCS`, “inactive”.
